This passage reports outcome and Potency results from PubChem BioAssay (NCATS).

The target in experiment [1] is Lysine-specific demethylase 5B (Homo sapiens) (UniProt Q9UGL1). Kind of experiment: Optimization screen for KDM5B Histone Demethylases FDH coupled qHTS against the LOPAC library (AID 1347166). The following applies: KDM5B demethylation, FDH-coupled NADH fluorescence (FDH is formaldehyde dehydrogenase); series mostly up to 57.5 µM. In short, it runs like this:
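KDM5BDeltaAP (200nM final) in 50mM HEPES pH 7.5, 0.01% Tween-20 was preincubated with compound for 10 min at room temperature. A substrate mix of 12.5uM H3K4Me3, 25uM a-ketoglutarate, ascorbate, Fe2+, NAD+ and formaldehyde dehydrogenase was then added. NADH fluorescence (340/450 nm) was read initially and after 30 min.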

The nature of experiment [2]: Vero cells viability qHTS for Zika virus inhibitors (AID 1347167). Note: potency is the fitted concentration of half-maximal effect. The following applies: cytotoxicity counter-screen (Zika); series mostly up to 45.9 µM. In short, it runs like this:
(§1)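 To flag cytotoxic protease inhibitors, viability is measured by ATP-dependent luminescence (CellTiter Glo) after cells attached overnight receive compound for 24 to 48 hours in DMEM with 4% FBS.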
Background: qHTS replaces the single test concentration by a dilution series.

A short description of experiment [3]: HepG2 cells viability qHTS for Zika virus inhibitors (AID 1347168). The following applies: Zika counter-screen; series mostly up to 45.9 µM. The procedure, abridged:
as §1

Experiment [4] in a line: Tertiary RLuc qRT-PCR qHTS assay for Zika virus inhibitors (AID 1347169). Note: nearly all actives have a fitted effect of over 55% in size. Note: potency is the fitted concentration of half-maximal effect. The settings on record: infected Vero cells, reporter luminescence, 48-72 h; series mostly up to 45.9 µM. In short, it runs like this: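 Inhibition of ZIKV-RLuc replication in Vero cells, read as Renilla luminescence 1-1.5 hrs after live-cell substrate addition, following 48-72 hrs infection at MOI 1-2 in presence of compound.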
Background: Quantitative PCR measures a nucleic acid by following its amplification.

Results filed as inconclusive are left out. A call without a number means that no potency is given here. Active and inactive are the calls of the source. Calls come from the whole dose curve; as a rule, active = well fitted curve in the direction sought with a large enough effect; inconclusive = small, poorly fitted or top-dose-only effect, or another doubt; inactive = no such curve, though single readings can be large; an effect the other way counts as inactive or inconclusive.

Lysine-specific demethylase 5B (Homo sapiens), sequence (Q9UGL1 whole entry, looked up): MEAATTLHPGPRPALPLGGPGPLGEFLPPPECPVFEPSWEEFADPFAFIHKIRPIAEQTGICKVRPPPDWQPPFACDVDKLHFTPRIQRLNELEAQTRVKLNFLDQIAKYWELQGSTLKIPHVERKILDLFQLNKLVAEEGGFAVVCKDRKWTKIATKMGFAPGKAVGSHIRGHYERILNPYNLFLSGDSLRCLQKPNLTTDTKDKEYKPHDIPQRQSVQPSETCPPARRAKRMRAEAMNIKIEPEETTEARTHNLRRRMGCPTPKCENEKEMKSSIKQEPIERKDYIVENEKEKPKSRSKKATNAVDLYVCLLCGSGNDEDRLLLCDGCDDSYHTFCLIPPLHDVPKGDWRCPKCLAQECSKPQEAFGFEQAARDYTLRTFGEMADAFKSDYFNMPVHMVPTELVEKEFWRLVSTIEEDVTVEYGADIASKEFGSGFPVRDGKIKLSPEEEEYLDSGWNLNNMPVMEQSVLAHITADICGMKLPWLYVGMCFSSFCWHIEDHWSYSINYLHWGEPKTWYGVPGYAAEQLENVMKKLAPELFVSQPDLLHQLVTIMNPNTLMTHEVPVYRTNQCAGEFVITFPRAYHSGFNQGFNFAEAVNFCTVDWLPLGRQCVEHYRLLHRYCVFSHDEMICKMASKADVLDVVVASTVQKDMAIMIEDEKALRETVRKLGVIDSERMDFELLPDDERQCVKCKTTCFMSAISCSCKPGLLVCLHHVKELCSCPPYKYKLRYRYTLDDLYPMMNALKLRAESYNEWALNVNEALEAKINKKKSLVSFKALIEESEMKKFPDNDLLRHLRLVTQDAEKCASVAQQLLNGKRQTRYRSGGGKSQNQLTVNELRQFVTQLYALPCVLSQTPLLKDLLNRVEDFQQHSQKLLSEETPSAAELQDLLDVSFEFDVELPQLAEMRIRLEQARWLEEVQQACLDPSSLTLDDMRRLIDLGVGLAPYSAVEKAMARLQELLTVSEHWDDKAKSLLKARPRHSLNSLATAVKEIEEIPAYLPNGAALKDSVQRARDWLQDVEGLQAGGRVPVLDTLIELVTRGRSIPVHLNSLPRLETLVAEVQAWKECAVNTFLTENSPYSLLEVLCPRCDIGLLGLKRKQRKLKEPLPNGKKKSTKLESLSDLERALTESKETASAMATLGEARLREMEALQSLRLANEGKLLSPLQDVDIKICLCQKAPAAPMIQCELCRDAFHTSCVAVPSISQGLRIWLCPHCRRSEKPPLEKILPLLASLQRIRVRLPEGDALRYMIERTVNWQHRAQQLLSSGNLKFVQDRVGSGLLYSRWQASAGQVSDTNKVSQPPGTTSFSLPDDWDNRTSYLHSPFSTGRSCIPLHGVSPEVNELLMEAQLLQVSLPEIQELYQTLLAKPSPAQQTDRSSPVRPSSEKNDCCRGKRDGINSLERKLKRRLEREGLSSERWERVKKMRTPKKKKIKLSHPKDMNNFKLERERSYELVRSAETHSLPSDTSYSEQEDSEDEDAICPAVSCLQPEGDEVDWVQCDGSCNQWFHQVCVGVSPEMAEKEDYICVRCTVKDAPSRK

`COc1cc2c(c(OC)c1OC)-c1ccc(OC)c(=O)cc1[C@@H](NC(C)=O)CC2`: the compound was called inactive in experiment [1].
In the case of `O=C1Cc2cc(CCN3CCN(c4nsc5ccccc45)CC3)c(Cl)cc2N1`, the Potency result in experiment [2] and in experiment [4] was “inactive” in each case. Further, in experiment [3], the compound was classed as inactive.
Turning to `O=c1[nH]cc(F)c(=O)[nH]1`, the compound was classed as inactive in experiment [1].
`O=C(CCCN1CCC(O)(c2ccc(Cl)cc2)CC1)c1ccc(F)cc1`: in experiment [1], the call was inactive.
On the same count and under the same terms, the same measure for `Cc1cn([C@H]2C[C@H](N=[N+]=[N-])[C@@H](CO)O2)c(=O)[nH]c1=O`: “inactive”; for `NCCCCCC(=O)O`: “inactive”; for `Cn1c(=O)c2[nH]cnc2n(C)c1=O`: “inactive”.
On to `O=C(Nc1ccc([N+](=O)[O-])cc1Cl)c1cc(Cl)ccc1O`, for which, in experiment [1], the call was inactive. Further, the Potency in experiment [2] is 415 nM (active); in experiment [4], 294 nM (active).
`Cc1cnc(C(=O)NCCc2ccc(S(=O)(=O)NC(=O)NC3CCCCC3)cc2)cn1`: the result in experiment [1] and in experiment [3] was inactive. Besides, the Potency entry in experiment [2] and in experiment [4] was “inactive” each time.
Consider `CC(C)NCC(O)COc1ccc(CCOCC2CC2)cc1` (stereo not given), for which the compound was called inactive in experiment [1].
The same measure, in the same setting: the same measure for `CCCNCC(O)COc1ccccc1C(=O)CCc1ccccc1` (stereo not given): “inactive”.
As to `CC(C)(C)C(=O)Oc1ccc(S(=O)(=O)Nc2ccccc2C(=O)NCC(=O)O)cc1`, the Potency result in experiment [2] and in experiment [4] was “inactive” each time. Moreover, the call in experiment [3] was inactive.
For `Cn1ccc2cc3c(cc21)CCN3C(=O)Nc1cccnc1`, the compound was classed as inactive in experiment [1] and in experiment [3]. In addition, the Potency entry in experiment [2] and in experiment [4] was “inactive” each time.
Regarding `CC1COc2c(N3CCN(C)CC3)c(F)cc3c(=O)c(C(=O)O)cn1c23` (stereo not given), the Potency result in experiment [2] and in experiment [4] was “inactive” in each case. In addition, the call in experiment [3] was inactive.
`O=C(c1ccc(F)cc1)C1CCN(CCn2c(=O)[nH]c3ccccc3c2=O)CC1`: the result in experiment [1] and in experiment [3] was inactive. Further, the Potency result in experiment [2] and in experiment [4] was “inactive” throughout.
`CCOC(=O)Nc1ccc(NCc2ccc(F)cc2)nc1N`: the Potency entry in experiment [2] and in experiment [4] was “inactive” throughout. In addition, the compound was classed as inactive in experiment [3].
